{"source": "PubChem BioAssay AID504582", "about": "(Broad Institute, 2011)", "note": "Several values for one entry are separate records, joined by “and”; a condition that tells them apart may be missing. Equal entries are not always repeated. The campaign covered roughly 340,000 compounds. About 2,300 (0.68%) were called active. Rule as the data show it: active = growth rescue above about 28% (passing the limit was not always enough); inconclusive = no clear call, values can overlap the other calls. The entries come from a sample that favours actives as a whole.", "data": [{"assay": "rescue of yeast from PfHsp40 toxicity, primary screen, S. cerevisiae, ATP luminescence (AID 504582);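 also: yeast W303a lacking pdr1 and pdr3 grown in galactose medium; growth measured after three days at 30 °C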", "settings": "S. cerevisiae expressing PfHsp40, growth rescue, at 12.5 µM, active compounds read high", "values": [{"compound": "Cc1ccccc1Nc1nnc(SCC(=O)c2cc3ccccc3o2)s1", "growth rescue": "0.609% (inactive)"}, {"compound": "S=C(NCCC1=CCCCC1)Nc1ccccc1", "growth rescue": "9.46% (inactive)"}, {"compound": "O=C1/C(=C/c2coc3ccc(O)cc3c2=O)SC(=S)N1c1ccccc1", "growth rescue": "-0.334% (inactive)"}, {"compound": "S=C(Nc1ccc(Br)cc1)NC1CCN(Cc2ccccc2)CC1", "growth rescue": "1.33% (inactive)"}, {"compound": "CCCCCCCCCCCCn1ccc(=N)cc1", "growth rescue": "174% (active)"}, {"compound": "O=C(NCCCn1ccnc1)c1cc(-c2ccccc2)on1", "growth rescue": "-0.876% (inactive)"}, {"compound": "S=c1c2[nH]cnc2ncn1CCSc1ncnc2nc[nH]c12", "growth rescue": "-2.56% (inactive)"}, {"compound": "Cn1c(=O)n(C)c2cc(CNc3ccc(N4CCOCC4)c(C(=O)O)c3)ccc21", "growth rescue": "-0.489% (inactive)"}, {"compound": "COc1ccc(/C=C(\\C#N)C(=O)NCCCn2ccnc2)cc1", "growth rescue": "-0.489% (inactive)"}, {"compound": "CCCS(=O)(=O)N1CCN=C1SCc1cccc(F)c1", "growth rescue": "0.879% (inactive)"}, {"compound": "Nc1cc(N)nc(SCC(=O)Nc2cccc(S(=O)(=O)N3CCCCC3)c2)n1", "growth rescue": "0.009% (inactive)"}, {"compound": "O=C1Nc2cc(Cl)c(Cl)cc2N(O)N1c1cc(Cl)cc(Cl)c1", "growth rescue": "7.24% (inactive)"}, {"compound": "CCC(O)CNc1nc(-n2nc(C)cc2C)nc2sc3c(c12)CC(C)(C)OC3", "note": "(stereo not given)", "growth rescue": "0.423% (inactive)"}, {"compound": "FC(F)(F)c1ccnc(Oc2ccc(C3=NCCS3)cc2)c1", "growth rescue": "4.54% (inactive)"}, {"compound": "O=C(N/N=C\\c1ccc(Br)cc1)c1ccc(Cn2cccn2)o1", "growth rescue": "0.111% (inactive)"}, {"compound": "CCC(=O)N1CCN(c2ccccc2NC(=O)COc2cccc(C)c2C)CC1", "growth rescue": "2.68% (inactive)"}, {"compound": "O=C1CN(C(=O)c2cc(F)cc(F)c2)c2ccccc2N1", "growth rescue": "-0.198% (inactive)"}, {"compound": "COc1cnc(-c2ccccn2)nc1Oc1ccc(C(C)(C)C)cc1", "growth rescue": "162% (active)"}, {"compound": "CC(NC(=O)c1ccco1)C(=O)Nc1nc(-c2ccccn2)cs1", "note": "(stereo not given)", "growth rescue": "-0.236% (inactive)"}, {"compound": "COC(=O)Cn1cnc2scc(-c3ccc(C)c(C)c3)c2c1=O", "growth rescue": "151% (active)"}, {"compound": "CN1CCN(c2nc(Nc3ccc(O)cc3)nc3ccccc23)CC1", "growth rescue": "-0.529% (inactive)"}, {"compound": "C[C@H](NC(=O)c1ccccc1Cl)C(=O)OCCOc1cccc(Cl)c1", "growth rescue": "4.16% (inactive)"}, {"compound": "CC(C)(C)c1ccc(Oc2ccc(N)cc2)cc1", "growth rescue": "346% (active)"}, {"compound": "CC(C)CNC(=O)COC(=O)/C=C/c1ccccc1[N+](=O)[O-]", "growth rescue": "-0.287% (inactive)"}, {"compound": "CCC(=O)Nc1nc(C)c(C(=O)Nc2cccc(Cl)c2)s1", "growth rescue": "68.4% (active)"}, {"compound": "COc1ccc(C(=O)CN2C(=O)NC(C)(c3ccc(C)cc3)C2=O)cc1OC", "note": "(stereo not given)", "growth rescue": "0.439% (inactive)"}, {"compound": "COc1cc(C(=O)OCC(=O)NC23CC4CC(CC(C4)C2)C3)cc(OC)c1OC", "growth rescue": "0.746% (inactive)"}, {"compound": "O=C(COc1ccccc1[N+](=O)[O-])N/N=C/c1ccc[nH]1", "growth rescue": "-1% (inactive)"}, {"compound": "CSCc1cc(N(C)C)nc(SCc2ccc(Cl)cc2Cl)n1", "growth rescue": "119% (active)"}, {"compound": "CC1CCCC(NC(=O)c2cc(S(=O)(=O)N3CCCCC3)ccc2Cl)C1C", "note": "(stereo not given)", "growth rescue": "2.29% (inactive)"}, {"compound": "CCN(CC(=O)Nc1c(F)cccc1F)C(=O)CN1c2cccc3cccc(c23)S1(=O)=O", "growth rescue": "0.416% (inactive)"}, {"compound": "CC1=C(C)CC(C(=O)NNC(=O)c2ccccc2O)C(C(=O)O)C1", "note": "(stereo not given)", "growth rescue": "1.17% (inactive)"}, {"compound": "CSCCC(NC(=O)COc1ccccc1)C(=O)N1CCN(c2cccc(C(F)(F)F)c2)CC1", "note": "(stereo not given)", "growth rescue": "197% (active)"}, {"compound": "O=[N+]([O-])/C=C1\\CCCCCN1", "growth rescue": "0.302% (inactive)"}, {"compound": "CCc1ccccc1N(CC(=O)N1CCN(c2ccccc2F)CC1)S(C)(=O)=O", "growth rescue": "0.191% (inactive)"}, {"compound": "CCOc1ccc(-c2ccc(SCC(=O)N3CCOCC3)nn2)cc1", "growth rescue": "-0.865% (inactive)"}, {"compound": "COC(=O)Cc1cc(=O)n(-c2nc3ccccc3s2)[nH]1", "growth rescue": "103% (active)"}, {"compound": "COc1ccccc1OCC(=O)Nc1c2c(nn1-c1ccc(F)cc1)CS(=O)(=O)C2", "growth rescue": "3.47% (inactive)"}, {"compound": "O=C(CN1C(=O)NC2(CCCC2)C1=O)Nc1ccc(F)c(F)c1F", "growth rescue": "-0.549% (inactive)"}, {"compound": "CCCCC(=O)NC(c1ccc(OC)c(OC)c1)c1ccc2cccnc2c1O", "note": "(stereo not given)", "growth rescue": "222% (active)"}, {"compound": "CC1=CC(C)(C)NC(=S)N1NC(=O)c1ccccc1Cl", "growth rescue": "0.305% (inactive)"}, {"compound": "O=C(Nc1ccccc1C(=O)O)c1cc(S(=O)(=O)N2CCCCC2)cs1", "growth rescue": "0.561% (inactive)"}, {"compound": "O=c1oc2ccccc2cc1-c1csc(Nc2ccc(O)cc2)n1", "growth rescue": "77.4% (active)"}, {"compound": "COc1cccc(-n2c(SCC(=O)c3c[nH]c4ccccc34)nc3ccccc3c2=O)c1", "growth rescue": "-1.82% (inactive)"}, {"compound": "O=[N+]([O-])c1ccc(N2CCN(S(=O)(=O)c3ccccc3)CC2)cc1N1CCc2ccccc2C1", "growth rescue": "-0.201% (inactive)"}, {"compound": "Cn1c(C(=O)N2CCCC(C(=O)NCc3ccccc3)C2)cc2sccc21", "note": "(stereo not given)", "growth rescue": "0.412% (inactive)"}, {"compound": "Cc1ccc(C(=O)N2CC(=O)Nc3ccc(F)cc3C2c2ccc(F)cc2)cc1", "note": "(stereo not given)", "growth rescue": "1.27% (inactive)"}, {"compound": "COc1ccccc1/C=N\\Nc1cc(C)nc(-n2nc(C)cc2C)n1", "growth rescue": "143% (active)"}, {"compound": "Cc1onc(-c2ccccc2)c1C(=O)Nc1ccccc1C#N", "growth rescue": "-0.716% (inactive) and 0.99% (inactive)"}, {"compound": "CCOC(=O)C1CCN(Cc2coc3ccc(Cl)cc3c2=O)CC1", "growth rescue": "-0.75% (inactive)"}, {"compound": "COc1ccc(NCCc2ccccn2)cc1", "growth rescue": "-0.895% (inactive)"}, {"compound": "Nc1ccc(C(=O)Nc2ccccc2N)cc1", "growth rescue": "0.192% (inactive)"}, {"compound": "CCCCCN1CC(O)=C(c2ccccc2)C1=N", "growth rescue": "1.8% (inactive)"}, {"compound": "Cc1ccc2[nH]c(C)c(CCNC(=O)NC3CCCCC3)c2c1", "growth rescue": "-0.354% (inactive)"}, {"compound": "COc1ccc(OCC(O)CNCCNc2nccc(C(F)(F)F)n2)cc1", "note": "(stereo not given)", "growth rescue": "62.4% (active)"}, {"compound": "Cc1cccnc1NC(=O)Cn1c(=O)oc2ccccc21", "growth rescue": "0.888% (inactive)"}, {"compound": "COc1ccc(CCNC(=O)COc2ccc3c(c2)OCO3)cc1", "growth rescue": "-0.845% (inactive)"}, {"compound": "COc1ccc(NC(=O)N2CCCC2C(=O)NCc2ccccc2Cl)cc1", "note": "(stereo not given)", "growth rescue": "-2.16% (inactive)"}, {"compound": "CCOC(=O)N1CCN(CC(=O)n2c(C)c(C)c3ccccc32)CC1", "growth rescue": "1.25% (inactive)"}, {"compound": "COc1ccc(N2CCN(C(=O)CCNC(=O)c3ccc(Br)cc3)CC2)cc1", "growth rescue": "156% (active)"}]}]}
